{"source": "PubChem BioAssay (Tox21)", "note": "Records with an inconclusive call do not appear. The source holds several records for some structures; these can differ, active in one and inactive in another. Active and inactive are the calls of the source. Calls follow the shape of the dose curve; as a rule, active = well fitted cell-killing curve with a large enough effect in the repeat runs; inconclusive = weak or mixed curves, or effect the other way; inactive = flat fitted curve, though single readings scatter. % is scaled to controls: 0 for no effect and ±100 for the full control effect; potency is read from the fitted curve at half-maximal effect.", "data": [{"experiment": "qHTS RealTime-Glo MT Cell Viability Assay in HEK293 cells - 32 hour (AID 1224868); also: nearly all actives have a fitted effect of over 50% in size; as to activity change, negative = cytotoxic: top concentration of the series differs between compounds", "details": "RealTime-Glo luminescence; series mostly up to 76.8 µM; activity change, negative = cytotoxic: at the top concentration", "source_text": "National Center for Advancing Translational Sciences [NCATS]\nNIH Chemical Genomics Center [NCGC]\nU.S. Environmental Protection Agency [EPA]\nNational Institutes of Environmental Health Sciences [NIEHS]\nNational Toxicology Program [NTP]\nU.S. Food and Drug Administration [FDA]\nMeasure of cell viability is critical in the cell-base assay. Analysis of cell viability is necessary for the characterization of cell responses to cytotoxic drugs and environmental stress. A RealTime-Glo MT Cell Viability Assay to monitor cell viability in real time of continues cell culture during 40 hours of compound treatment was used to screen Tox21 10K library compounds in Hek293 cells. The RealTime-Glo MT Cell Viability Assay is a nonlytic, homogeneous, bioluminescent method to measure cell viability in real time using a simple, plate-based method. The assay involves adding NanoLuc luciferase and a cell-permeant prosubstrate to cells in culture. Viable cells reduce the proprietary prosubstrate to generate a substrate for NanoLuc luciferase. This substrate diffuses from cells into the surrounding culture medium, where it is rapidly used by the NanoLuc Enzyme to produce a luminescent signal. The signal correlates with the number of viable cells, making the assay well suited for cytotoxicity studies.\nTox21 Assay Protocol Summary:\nThe mixture of Hek293 cell suspension and reagents were dispensed at 600cells/6 ul/well in 1536-well tissue culture treated black solid bottom plates using a Multidrop dispenser. After the assay plates were incubated at a 37 C/5% CO2 incubator for 5 hours, 23 nL of compounds dissolved in DMSO, positive and negative controls was transferred to the assay plate by a pintool work station. The plates were incubated at 37 C for 40 hours. The luminescence intensity were measured at 0h, 8h, 16h, 24h, 32h and 40h time points using ViewLux plate reader during compound treatment.", "values": [{"smiles": "CCCCCCCC(=O)Cl", "activity change, negative = cytotoxic": "4.41% (inactive)"}, {"smiles": "C#CCOC(=O)/C=C(C)/C=C/CC(C)CCCC(C)C", "note": "(stereo not given)", "activity change, negative = cytotoxic": "11.3% (inactive)"}, {"smiles": "CCCOC(=O)Cc1ccc(OCC(=O)N(CC)CC)c(OC)c1", "activity change, negative = cytotoxic": "-5.69% [at 35.3 µM] (inactive)"}, {"smiles": "NNCc1ccccc1", "activity change, negative = cytotoxic": "-20.7% (inactive)"}, {"smiles": "S=C=S", "activity change, negative = cytotoxic": "6.4% (inactive)"}, {"smiles": "CC(=O)CN(CC(C)=O)N=O", "activity change, negative = cytotoxic": "6.49% (inactive)"}, {"smiles": "ClC1=C(Cl)C2(Cl)C(CBr)CC1(Cl)C2(Cl)Cl", "note": "(stereo not given)", "Potency": "49 µM (active) and inactive"}, {"smiles": "CC(C)(O)C(Cl)(Cl)Cl", "activity change, negative = cytotoxic": "3.54% [at 35.3 µM] (inactive)"}, {"smiles": "CCOP(=O)(CN(CCO)CCO)OCC", "activity change, negative = cytotoxic": "-0.429% (inactive)"}, {"smiles": "CCC(C(N)=O)N1CCCC1=O", "note": "(stereo not given)", "activity change, negative = cytotoxic": "5.19% [at 35.3 µM] (inactive)"}, {"smiles": "Nc1c(Cl)c(F)nc(OCC(=O)O)c1Cl", "activity change, negative = cytotoxic": "-0.0821% (inactive)"}, {"smiles": "CCN(CCO)CCO", "activity change, negative = cytotoxic": "-2.62% (inactive)"}, {"smiles": "COc1ccc(C=O)cc1O", "activity change, negative = cytotoxic": "-0.319% (inactive)"}, {"smiles": "CCC1(CC)C(=O)C=CNC1=O", "activity change, negative = cytotoxic": "3.23% [at 35.3 µM] (inactive)"}, {"smiles": "CC(O)CCl", "note": "(stereo not given)", "activity change, negative = cytotoxic": "2.78% (inactive)"}, {"smiles": "C=C(Cl)CCl", "activity change, negative = cytotoxic": "-0.17% (inactive)"}, {"smiles": "C1CN2CCC1CC2", "activity change, negative = cytotoxic": "-1.04% [at 35.3 µM] (inactive)"}, {"smiles": "CCCC(C)(COC(N)=O)COC(N)=O", "activity change, negative = cytotoxic": "6.59% (inactive)"}, {"smiles": "C=C1C[C@@H]2[C@H](CC[C@]3(C)C(=O)CC[C@@H]23)[C@@]2(C)C=CC(=O)C=C12", "activity change, negative = cytotoxic": "-0.862% [at 35.3 µM] (inactive)"}, {"smiles": "CC(C)(C)C(=O)C(Cl)Cl", "activity change, negative = cytotoxic": "7.82% (inactive)"}, {"smiles": "NC(=O)OCCCc1ccccc1", "activity change, negative = cytotoxic": "4.22% [at 35.3 µM] (inactive)"}, {"smiles": "CCCC(C)C1(CC)C(=O)N=C(S)NC1=O", "note": "(stereo not given)", "activity change, negative = cytotoxic": "2.47% [at 35.3 µM] (inactive)"}, {"smiles": "C=C1CC[C@@]2(O)[C@H]3Cc4ccc(O)c5c4[C@@]2(CCN3CC2CC2)[C@H]1O5", "activity change, negative = cytotoxic": "9.22% [at 35.3 µM] (inactive)"}, {"smiles": "COP(=O)(OC)O/C(C)=C/C(=O)N(C)C", "activity change, negative = cytotoxic": "14% (inactive)"}, {"smiles": "[O-][Br+2]([O-])O", "activity change, negative = cytotoxic": "3.6% [at 35.3 µM] (inactive)"}, {"smiles": "COC[C@@H](NC(C)=O)C(=O)NCc1ccccc1", "activity change, negative = cytotoxic": "4.12% [at 35.3 µM] (inactive)"}, {"smiles": "CCCCCCCCBr", "activity change, negative = cytotoxic": "-1.33% (inactive)"}, {"smiles": "NCCOS(=O)(=O)O", "activity change, negative = cytotoxic": "1.52% (inactive)"}, {"smiles": "CCC1(c2cccc(O)c2)CCCCN(C)C1", "note": "(stereo not given)", "activity change, negative = cytotoxic": "2.43% [at 35.3 µM] (inactive)"}, {"smiles": "O=c1[nH]c2ccccc2o1", "activity change, negative = cytotoxic": "-0.512% (inactive)"}, {"smiles": "CC(C)(C)NC[C@H](O)c1ccc(O)cc1Cl", "activity change, negative = cytotoxic": "3.43% [at 35.3 µM] (inactive)"}, {"smiles": "CCOC(=O)N(C)N=O", "activity change, negative = cytotoxic": "-0.0391% (inactive)"}, {"smiles": "C[C@@H](N)[C@@H](O)c1ccccc1", "activity change, negative = cytotoxic": "2.53% [at 35.3 µM] (inactive)"}, {"smiles": "C[N+]1(C)CCCCC1", "activity change, negative = cytotoxic": "17.2% (inactive)"}, {"smiles": "CC(C)(C1CCC(O)CC1)C1CCC(O)CC1", "note": "(stereo not given)", "activity change, negative = cytotoxic": "-21.5% (inactive)"}, {"smiles": "COP(=O)(O)OC", "activity change, negative = cytotoxic": "-3.67% (inactive)"}, {"smiles": "CCCN1CCC[C@@H]2Cc3[nH]ncc3C[C@H]21", "activity change, negative = cytotoxic": "1.31% [at 35.3 µM] (inactive)"}, {"smiles": "CCC1(c2ccccc2)CCC(=O)NC1=O", "note": "(stereo not given)", "activity change, negative = cytotoxic": "-4.79% [at 35.3 µM] (inactive)"}, {"smiles": "CCOC(=O)Nc1cccc(OC(=O)Nc2ccccc2)c1", "activity change, negative = cytotoxic": "-25.9% (inactive)"}, {"smiles": "C=CCCC#N", "activity change, negative = cytotoxic": "6.13% (inactive)"}]}]}
